This is one part of a sample in which the strongest signals are shown more often than they occur.
Columns and labels:
Experiment in all cases: glycan array binding signal (z-score within array); higher = stronger binding
Conditions in all cases: glycan notation: IUPAC condensed, linker removed
[1] = target: Fuc(a1-2)Gal(b1-4)Fuc(a1-3)]GlcNAc(b1-2)Man(a1-3)[Fuc(a1-2)Gal(b1-4)[Fuc(a1-3)]GlcNAc(b1-2)Man(a1-6)]Man(b1-4)GlcNAc(b1-4)GlcNAc
How it was run: (§1)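 Glycan array binding is given as a within-array Z-score, which can be read as non-binding when negative. The arrays, 3228 of them, came from the Consortium for Functional Glycomics database and were retained only where the protein sequence was available. Z-scores were averaged across arrays of the same protein sequence at different concentrations or buffers and across linkers.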

[2] = target: Fuc(a1-2)Gal(b1-4)GlcNAc(b1-2)Man(a1-3)[Fuc(a1-2)Gal(b1-4)GlcNAc(b1-2)Man(a1-6)]Man(b1-4)GlcNAc(b1-4)GlcNAc
How it was run: as §1

[3] = target: Fuc(a1-2)Gal(b1-4)GlcNAc(b1-3)Gal(b1-4)GlcNAc(b1-2)Man(a1-3)[Fuc(a1-2)Gal(b1-4)GlcNAc(b1-3)Gal(b1-4)GlcNAc(b1-2)Man(a1-6)]Man(b1-4)GlcNAc(b1-4)GlcNAc
How it was run: as §1

[4] = target: Fuc(a1-2)Gal(b1-4)GlcNAc(b1-6)GalNAc
How it was run: as §1

[5] = target: Fuc(a1-2)Gal(b1-4)GlcNAc6S
How it was run: as §1

[6] = target: Fuc(a1-2)Gal(b1-4)[Fuc(a1-3)]GlcNAc(b1-3)GalNAc
How it was run: as §1

[7] = target: Fuc(a1-2)[Gal(a1-3)]Gal(b1-3)GlcNAc(b1-2)Man(a1-3)[Fuc(a1-2)[Gal(a1-3)]Gal(b1-3)GlcNAc(b1-2)Man(a1-6)]Man(b1-4)GlcNAc(b1-4)GlcNAc
How it was run: as §1

[8] = target: Fuc(a1-2)[Gal(a1-3)]Gal(b1-4)GlcNAc(b1-2)Man
How it was run: as §1

[9] = target: Fuc(a1-2)[GalNAc(a1-3)]Gal(b1-3)GlcNAc(b1-6)GalNAc
How it was run: as §1

[10] = target: Fuc(a1-2)[GalNAc(a1-3)]Gal(b1-4)GlcNAc(b1-2)Man(a1-3)[Fuc(a1-2)[GalNAc(a1-3)]Gal(b1-4)GlcNAc(b1-2)Man(a1-6)]Man(b1-4)GlcNAc(b1-4)GlcNAc
How it was run: as §1

[11] = target: Fuc(a1-2)[GalNAc(a1-3)]Gal(b1-4)GlcNAc(b1-3)[Fuc(a1-2)[GalNAc(a1-3)]Gal(b1-4)GlcNAc(b1-6)]GalNAc
How it was run: as §1

[12] = target: Fuc(a1-3)[Gal3S(b1-4)]Glc
How it was run: as §1

[13] = target: Gal(a1-3)Gal
How it was run: as §1

[14] = target: Gal(a1-3)Gal(b1-4)[Fuc(a1-3)]GlcNAc
How it was run: as §1

[15] = target: Gal(b1-3)[Fuc(a1-4)]GlcNAc
How it was run: as §1

[16] = target: Gal(b1-4)GalNAc(b1-3)[Fuc(a1-2)]Gal(b1-4)GlcNAc
How it was run: as §1

[17] = target: Gal(b1-4)GlcNAc(b1-2)Man(a1-3)Man(b1-4)GlcNAc(b1-4)GlcNAc
How it was run: as §1

[18] = target: Gal(b1-4)GlcNAc(b1-2)[Gal(b1-4)GlcNAc(b1-4)]Man(a1-3)[GlcNAc(b1-4)][Gal(b1-4)GlcNAc(b1-2)[Gal(b1-4)GlcNAc(b1-6)]Man(a1-6)]Man(b1-4)GlcNAc(b1-4)GlcNAc
How it was run: as §1

[19] = target: Gal(b1-4)GlcNAc(b1-3)Gal(b1-3)GlcNAc
How it was run: as §1

[20] = target: Gal(b1-4)GlcNAc(b1-3)Gal(b1-4)GlcNAc(b1-3)Gal(b1-4)GlcNAc
How it was run: as §1

[21] = target: Gal(b1-4)GlcNAc(b1-3)Gal(b1-4)GlcNAc(b1-3)Gal(b1-4)GlcNAc(b1-3)Gal(b1-4)GlcNAc(b1-2)Man(a1-3)[Gal(b1-4)GlcNAc(b1-3)Gal(b1-4)GlcNAc(b1-3)Gal(b1-4)GlcNAc(b1-3)Gal(b1-4)GlcNAc(b1-2)Man(a1-6)]Man(b1-4)GlcNAc(b1-4)[Fuc(a1-6)]GlcNAc
How it was run: as §1

[22] = target: GalNAc(b1-4)GlcNAc(b1-2)Man
How it was run: as §1

B1: CcfD (Bacteroides vulgatus), A6KYX8 (protein)
chain: MKYKNYFKSIIYLALGAFTLGSCEDFLDRQEDEKLTFDKIWESRNTTQQYWLNAMSFLPNENGSLQGDTEPYLGASDECTIAYDRQYRWINFGTWNPSQVPYYKMDHYYKGIRECNIFLQNVYKCSDPLVTKDQLDEWYWQTRFARAYYYFLMMRDYGPVFLLGDDLLDFTASTEELYRPRNTWDQCVNYVVSEMTQCAESGVVLQQSDLPAAKWGLATVGTCHAVISRLLLYSARPLFNGNKLYSTVKNPDAPDFPELSGVKLFPELDNTKWQKAAEAAKKLIDNPCYELYRAGNDNPYEDYYGVTHETWNKELIWTDRYNGLFSWGVGTVPTGVAGTAYGAVGPTQALVDAYAMNTGWYPITGYEADGTPIVEPLSGYELASELEKSSWIYPSGGWSNKADFEIEAPNMYKDREPRFYVTVFFGGNQWLHGNSATSISFAKGGNGNKSHDYPKSGYLCNRFYDHKLNSSEGQWGNITFPVFRLGEIYLNFIEAVLECKKNGVALDPSYEALAMEKWADLRKRAGLDPITSIYGQVSTEELIQLCRKERQIELAFERHRYFDTRTWMIATQTDNGKMYGMNTSCPLDAGMKGTETPDGFWERTAFETRVFQNKHYLYPFSQRELDRNKLLTQNYGW
How did the “glycan array binding signal (z-score)” value [1] turn out when B1 was run?
The value was 2.

And the “glycan array binding signal (z-score)” value [2]?
Its value is 4.7.

And the “glycan array binding signal (z-score)” value [3]?
The value was 4.15.

And the “glycan array binding signal (z-score)” value [4]?
Its value is 0.552.

And the “glycan array binding signal (z-score)” value [5]?
Its value is 1.84.

And the “glycan array binding signal (z-score)” value [6]?
Its value is 0.374.

And the “glycan array binding signal (z-score)” value [7]?
The value was 3.23.

What about the “glycan array binding signal (z-score)” value [8] of the same binder?
The value was -0.282.

What about the “glycan array binding signal (z-score)” value [9] of the same binder?
The value was -0.82.

What about the “glycan array binding signal (z-score)” value [10] of the same binder?
The value was 4.4.

What about the “glycan array binding signal (z-score)” value [11] of the same binder?
The value was 0.323.

And the “glycan array binding signal (z-score)” value [12]?
The value was -0.429.

What about the “glycan array binding signal (z-score)” value [13] of the same binder?
Its value is 0.343.

And the “glycan array binding signal (z-score)” value [14]?
Its value is 0.14.

And the “glycan array binding signal (z-score)” value [15]?
The value was -0.269.

And the “glycan array binding signal (z-score)” value [16]?
The value was -0.749.

What about the “glycan array binding signal (z-score)” value [17] of the same binder?
Its value is 3.

And the “glycan array binding signal (z-score)” value [18]?
Its value is -0.683.

And the “glycan array binding signal (z-score)” value [19]?
Its value is -0.932.

What about the “glycan array binding signal (z-score)” value [20] of the same binder?
Its value is -1.02.

What about the “glycan array binding signal (z-score)” value [21] of the same binder?
The value was 0.003.

And the “glycan array binding signal (z-score)” value [22]?
Its value is -0.896.

— the supplement of paper PMC8728848
